From PubChem
PREPL inhibitor: PREPL enzyme inhibitors, primary screen, biochemical, fluorescence polarization. Prolyl endopeptidase-like (Homo sapiens), Q4J6C6. recombinant PREPL, fluorescence polarization activity-based probe. inhibition, % at 5.96 µM. 320,000 tested, 0.68% active. AID 2751, 2010; in the data active means inhibition above about 43%;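 further: 0% = enzyme with DMSO and 100% = wells lacking enzyme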
CHT block: inhibitors of human choline transporter CHT. 310,000 tested, 0.86% active. CHT-expressing cells, membrane potential dye, choline response; hits give low values. B-score at 10 µM. AID 488975, 2010;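 active means B-score over 3 SD under the library average, and starting fluorescence ratio not unusually high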;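 further: choline stimulus applied at its EC90 after an EC20 pre-addition; B-score computed on integrated fluorescence ratio after choline addition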
Target sequence (Q9GZV3 whole entry, looked up): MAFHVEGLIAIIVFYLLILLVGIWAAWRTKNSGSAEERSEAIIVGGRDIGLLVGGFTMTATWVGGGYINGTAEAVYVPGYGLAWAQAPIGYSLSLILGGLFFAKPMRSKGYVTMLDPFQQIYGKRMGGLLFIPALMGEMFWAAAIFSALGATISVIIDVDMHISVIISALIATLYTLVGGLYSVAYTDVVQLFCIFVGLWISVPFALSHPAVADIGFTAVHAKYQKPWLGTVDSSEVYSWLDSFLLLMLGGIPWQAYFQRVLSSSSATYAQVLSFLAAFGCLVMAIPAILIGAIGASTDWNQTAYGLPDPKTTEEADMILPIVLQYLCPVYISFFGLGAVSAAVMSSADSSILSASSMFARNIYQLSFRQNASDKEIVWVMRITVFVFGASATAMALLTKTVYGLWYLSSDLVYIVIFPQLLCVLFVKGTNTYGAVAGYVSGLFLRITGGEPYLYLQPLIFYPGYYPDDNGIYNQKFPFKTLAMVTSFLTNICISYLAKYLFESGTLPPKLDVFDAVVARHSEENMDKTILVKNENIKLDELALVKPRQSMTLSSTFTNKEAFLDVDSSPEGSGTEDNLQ
CHT PAM: CHT positive allosteric modulators, primary screen, cell-based, membrane potential dye, choline EC20 | High affinity choline transporter 1 (Homo sapiens), Q9GZV3 | CHT-expressing cells; hits give high values; LV-AA mutant CHT in HEK293 cells | B-score at 10 µM | 310,000 tested, 0.49% active | AID 488977, 2010;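 active means initial fluorescence not abnormally high and integrated response B-score, plate-corrected, over 3 SD above library mean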
AI-2 QS modul: Vibrio harveyi AI-2 quorum sensing modulators, primary screen, JMH597 strain, luminescence/OD600 ratio; Vibrio harveyi JMH597 AI-2 luminescence/OD600 ratio, 9 h; hits give low values; strain lacks LuxN and CqsS sensors; 0 = neutral-control median; activity change, % at 7.5 µM; AID 2094, 2009; 300,000 tested, 0.4% active; in the data active means activity change below about -75%, passing the limit was not always enough;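 further: luminescence divided by OD600 gain over 9 h not by final OD600 alone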
ALR inh: inhibitors of human ALR sulfhydryl oxidase, primary screen, biochemical, H2O2 detection, HRP-luminol luminescence, single point. FAD-linked sulfhydryl oxidase ALR (Homo sapiens), P55789. purified ALR, DTT oxidation. inhibition, % (concentration not given with the values). 290,000 tested, 3.8% active;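 active means mean replicate inhibition above about 79%, with every replicate also reaching it, limit read from the data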
Numbers without * were called inactive; i = inactive; x = no result given. Hits are enriched below; roughly 5% of the tested compounds scored in any of these assays.

SMILES	PREPL inhibitor	CHT block	CHT PAM	AI-2 QS modul	ALR inh
CCOC(=O)c1c(N)sc(C(=O)N(CC)CC)c1C	-1	i	i	27	96*
COc1cc(C)nc(NCc2ccccc2)n1	-4	i	i	19	x
CCOc1cc(/C=N/NC(=O)CSc2cccc3cccnc23)ccc1O	8	i	i	16	99*
COc1cc2cc(/C=C/C(=O)c3ccco3)c(Cl)nc2cc1OC	0	i	i	32	x
CC(=O)c1ccc(N2CCN(CC(=O)Nc3ccc4c(c3)OCCO4)CC2)cc1	17	i	i	-2	1
CCc1nc2ccccc2c(NC(=O)CN2CC(C)CC(C)C2)c1C (centres undefined)	5	i	i	20	-8
COc1ccc(/C=C2\SC(=S)N(NC(=O)c3ccncc3)C2=O)cc1OC	-4	-8*	i	53	-15
CC(C)c1ccc(/C=C2\SC(=O)N(CC(=O)NC3CCS(=O)(=O)C3)C2=O)cc1 (centres undefined)	30	i	i	40	43
COc1ccc(N2CCN(Cc3nnnn3C3CCCCC3)CC2)cc1	15	i	i	26	23
O=C(NC(=S)Nc1ccccc1O)c1ccccc1Cl	7	i	i	21	63
Cc1nnc(SCC(=O)Nc2ccc(N(C)C)cc2)n(N)c1=O	-1	i	i	20	99*
CCCCNC(=O)c1onc(CSc2ccccc2)c1C(=O)O	-2	i	i	36	19
Cc1cccc(-n2nc3c(c2NC(=O)C2CC2)CS(=O)(=O)C3)c1C	7	i	i	25	-12
CCCN(Cc1nnc(-c2cccs2)o1)C(=O)CN1C(=O)NC2(CCC(C)CC2)C1=O (centres undefined)	4	x	x	x	-1
CCOc1ccc(CCNC(=O)CS(=O)Cc2nc(-c3ccc(C)cc3)oc2C)cc1 (centres undefined)	-9	i	i	10	99*
C=CCn1c(OCc2ccccc2)n[nH]c1=S	-3	i	i	17	96*
COc1ccc(CN(C)C(=O)c2sccc2-c2ccccc2)c(OC)c1	-5	i	i	10	1
O=C1C(Cl)=C(NCC2CCCO2)C(=O)N1C1CCCCC1 (centres undefined)	-1	i	i	23	98*
CCn1ncc(Br)c1C(=O)Nc1cc(C)on1	x	x	x	0	x
O=c1cc(CO)oc(C(Nc2ccccn2)c2ccccc2F)c1O (centres undefined)	2	i	i	17	97*
COc1cc(/C=N/n2c(-c3ccc4c(c3)NC(=O)CO4)csc2=Nc2cccc(C)c2)ccc1O	29	i	i	17	x
O=C(CCCn1c(=S)[nH]c2ccsc2c1=O)Nc1ccc2c(c1)OCO2	8	i	i	x	5
CC(=O)Nc1ccc(OCC(O)CN2CCN(c3ccc(F)cc3)CC2)cc1 (centres undefined)	2	i	i	-1	98*
CC1(c2ccc(OC(F)F)cc2)NC(=O)N(CC(=O)Nc2ccc(F)cc2)C1=O (centres undefined)	5	i	i	-94*	-2
COc1cc2sc3cc(NCCCN4CCOCC4)ccc3c(=O)c2cc1OC	23	x	x	x	99*
SMILES	PREPL inhibitor	CHT block	CHT PAM	AI-2 QS modul	ALR inh
NC(=S)N/N=C/c1ccccc1O	-5	i	i	17	38
N#Cc1cc(C(=O)c2ccccc2O)cn(-c2nccs2)c1=O	8	i	i	23	97*
COc1ccccc1NC1C=CS(=O)(=O)C1 (centres undefined)	1	i	i	22	76*
Clc1ccc2c(NCc3ccccc3)ccnc2c1	-17	i	i	-31	-3
COc1ccc(-c2c[n+]3c(n2-c2ccccc2)CCCCC3)cc1	17	i	i	15	2
O=C(COC(=O)C(c1ccccc1)c1ccccc1)NCc1ccco1	0	i	i	-72	2
CCNc1nc(CSc2ccccc2)nc2sc(C)c(C)c12	4	i	i	-12	83*
Cc1cc(C(=O)c2cccs2)c(N)s1	20	i	i	0	99*
COC(=O)c1cc(NCc2ccccc2F)ccc1N1CCOCC1	22	i	i	26	99*
O=C(NCCCN1CCOCC1)c1ccc2c(c1)N(Cc1cccc(Cl)c1)C(=O)CS2	-10	i	i	30	-5
CSCCC(NC(=O)COc1ccccc1)C(=O)N1CC(C)OC(C)C1 (centres undefined)	6	x	x	x	3
CCOC(=O)c1[nH]c2ccc(C)cc2c1NC(=O)CN1CCCCC1	8	i	i	18	98*
CC1=C([N+](=O)[O-])C(c2ccc(Cl)cc2)NC(=O)N1C (centres undefined)	-2	i	i	x	13
CCCCNC(=O)c1onc(CSc2cccc3ccccc23)c1C(=O)O	-10	i	i	18	98*
COc1cc(/C=C2\Oc3cc(O)ccc3C2=O)ccc1O	-52	i	i	83	97*
O=C(C1COc2ccccc2O1)N1CCN(c2nc3c(F)cc(F)cc3s2)CC1 (centres undefined)	-12	i	i	-1	-2
CN1CCN(c2cc(N3CCN(C(=O)c4ccco4)CC3)c3c4c(onc24)-c2ccccc2C3=O)CC1	35	i	i	29	3
COc1ccc(-c2nc(CS(=O)CC(=O)NC3CCCCCC3)c(C)o2)cc1 (centres undefined)	8	i	i	23	98*
Cc1ccc(NC(=O)C2(S(=O)(=O)c3ccc(Cl)cc3)CC2)c(Br)c1	-12	i	i	4	x
CCCS(=O)(=O)N1CCN=C1SCc1cccnc1	4	i	i	10	99*
Cc1cnc(NC(=O)CSCc2c(C)noc2C)s1	2	x	x	x	-13
COCCn1c(SCC(=O)c2ccc3c(c2)OCCO3)nnc1C(C)C	-6	i	i	35	23
Cc1cccc(NCc2ccccc2O)c1C	11	i	i	20	99*
CCOC(=O)C1(C)/C(=N/Nc2ccc(Cl)cc2)C(=O)C(=O)N1c1ccccc1 (centres undefined)	1	i	i	8	99*
O=C(O)c1ccc(N/N=C/c2c[nH]c3ccccc23)cc1	-2	i	i	-26	98*
COc1ccc(C)cc1NC(=O)CN1C(=O)C(=O)N(C2CCCC2)C1=O	17	x	x	x	x
Cc1nc2ccccn2c1C(=O)NNC(=O)Nc1ccccc1	1	i	i	9	28
